A selection: hits, their analogues and other compounds. The true share with any hit is near 17%.
HepG2 viability – kills HepG2 cells in TGF-b inhibitor counter-screen; HepG2 CAGA-GFP viability, ATP luminescence, 18 h; Potency, µM (doses to about 46.1 µM), hits mostly cytotoxic; 410,000 tested, 0.76% active
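HepG2 CAGA-GFP cells (1000/well, DMEM with 1% FBS) received compound, then TGF-beta at 500 pg/mL final, and were incubated 18 hours at 37 degrees C. Viability was read by CellTiter-Glo luminescence. Media-only wells were set as complete cell-killing and DMSO as no toxicity.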
DT40 TDP1 CPT – DT40-hTDP1 cell growth loss with CPT. 420,000 tested, 12% active. Potency, µM (highest dose often 46.2 µM), most hits filed as inhibitors. chicken DT40 Tdp1-/-;hTDP1 cells + 20 nM CPT, ATP luminescence, 48 h; further: nearly all actives have a fitted effect of over 55% in size
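Chicken DT40 Tdp1-/- cells stably complemented with human TDP1 were seeded at 400 cells/well in medium containing 20 nM camptothecin, exposed to pin-transferred compounds, and grown at 37 °C for at least 48 hr. Viability was read as ATP luminescence.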
TDP1 cell noCPT – qHTS for Inhibitors of human tyrosyl-DNA phosphodiesterase 1 (TDP1): qHTS in cells in absence of CPT; DT40 Tdp1-/- hTDP1 cells, no CPT, ATP luminescence, 48 h; Potency, µM (series often up to 46.2 µM), hits mostly inhibitors; 420,000 tested, 15% active; further: nearly all actives have a fitted effect of over 55% in size
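DT40 Tdp1-/-;hTDP1 cells, no CPT (DMSO vehicle only), 400 cells/well; compounds pin-transferred; ≥48 hr, 37 °C; CellTiter-Glo 30 min RT dark, luminescence read.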
TGFb inhibitor – blocks TGF-b signaling; HepG2 CAGA-GFP TGF-b/SMAD3 reporter, GFP fluorescence, 18 h; TGF-beta stimulated, 500 pg/mL final; Potency, µM (top dose mostly 46.1 µM), most hits filed as inhibitors; 410,000 tested, 1.2% active; AID 588855; further: nearly all actives have a fitted effect of over 65% in size
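GFP signal (ex488/em500-530) from TGF-beta-stimulated HEPG2 CAGA-GFP cells, 500 pg/mL final, 18 h at 37 degrees C in DMEM plus 1% FBS, normalized to unstimulated and DMSO-stimulated controls.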
HT1080-NT tox – kills 2HG-producing HT-1080-NT fibrosarcoma cells; HT-1080-NT fibrosarcoma viability, CellTiter-Glo ATP luminescence, 48 h; Potency, µM (top dose mostly 46.1 µM), hits mostly cytotoxic; 360,000 tested, 1.6% active; AID 686970;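 further: NT is the 2HG producing partner of a matched IDH1 knockdown line; nearly all actives have a fitted effect of over 55% in size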
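Viability of the 2HG-overproducing fibrosarcoma line after 48 hours of compound exposure at 37 degrees C was determined by luminescence with CellTiter-Glo, and concentration-effect curves were then fitted and categorized.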
HT1080 IDH1KD tx – HT-1080 IDH1 knockdown cell toxicity (counter line); AID 686971; Potency, µM (highest dose often 46.1 µM), usual class: cytotoxic; HT-1080 IDH1 knockdown viability, ATP luminescence, 48 h; 360,000 tested, 2% active
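Assay cells: HT-1080 with IDH1 knockdown, 750 per well, RPMI/5% FBS. Exposure: 48 h at 37 °C following 2 h pre-incubation. Read: CellTiter-Glo luminescence; fitted concentration-response, curve class assigned.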
Hits are given with their value. The call rests on the fitted dose curve; in most records, active means well fitted curve in the direction sought with a large enough effect; inconclusive means small, poorly fitted or top-dose-only effect, or another doubt; inactive means no such curve, though single readings can be large; an effect the other way counts as inactive or inconclusive.

For COc1ccc(N2CCN(C(=O)CN(c3ccc(OC)cc3)S(=O)(=O)c3ccccc3)CC2)cc1 the results were HepG2 viability inactive, DT40 TDP1 CPT 13µM, TDP1 cell noCPT 23.1µM, TGFb inhibitor inactive, HT1080-NT tox inactive and HT1080 IDH1KD tx inactive.
For CCc1c(C)nc2ncnn2c1N1CCC(C(=O)Nc2ccccc2)CC1 the results were HepG2 viability inactive, DT40 TDP1 CPT inconclusive, TDP1 cell noCPT 16µM, TGFb inhibitor inactive, HT1080-NT tox inactive and HT1080 IDH1KD tx inactive.
For COc1ccc(-n2c(-c3ccccc3)cc3c2CCCC3=O)cc1 the results were HepG2 viability inactive, DT40 TDP1 CPT inactive, TDP1 cell noCPT inconclusive, TGFb inhibitor inactive, HT1080-NT tox inactive and HT1080 IDH1KD tx inactive.
CCOC(=O)N1CCN(C(=O)CSCC(=O)N=c2sc3cc(OC)ccc3n2C)CC1 was read as HepG2 viability inactive, DT40 TDP1 CPT inconclusive, TDP1 cell noCPT inconclusive, TGFb inhibitor inactive, HT1080-NT tox inactive and HT1080 IDH1KD tx inactive.
For CN1CCN(C2CCCCC2NS(=O)(=O)c2ccccc2)CC1 (centres undefined) the results were HepG2 viability inactive, DT40 TDP1 CPT inactive, TDP1 cell noCPT inactive, TGFb inhibitor inactive, HT1080-NT tox inactive and HT1080 IDH1KD tx inactive.
Screening CCOC(=O)C1CCCN(C(=O)c2cccc(Cl)c2)CC1 (centres undefined) returned HepG2 viability inactive, DT40 TDP1 CPT inactive, TDP1 cell noCPT inactive, TGFb inhibitor inactive, HT1080-NT tox inactive and HT1080 IDH1KD tx inactive.
COc1ccccc1S(=O)(=O)Cc1ccc(C(=O)N2CCCC2)o1 was read as HepG2 viability inactive, DT40 TDP1 CPT inactive, TDP1 cell noCPT inactive, TGFb inhibitor inactive, HT1080-NT tox inactive and HT1080 IDH1KD tx inactive.
COc1ccccc1-c1cc(C(F)(F)F)nc(S(=O)(=O)CCCC(=O)NC(C)C)n1 was read as HepG2 viability inactive, DT40 TDP1 CPT 2.31µM, TDP1 cell noCPT 3.26µM, TGFb inhibitor inconclusive, HT1080-NT tox 5.8µM and HT1080 IDH1KD tx 5.8µM.
Cc1cc(C2=NNC(=NC3CC3)SC2)c(C)n1-c1ccccc1F was read as HepG2 viability inactive, DT40 TDP1 CPT 16µM, TDP1 cell noCPT 21µM, TGFb inhibitor inconclusive, HT1080-NT tox inconclusive and HT1080 IDH1KD tx inconclusive.
Screening O=[N+]([O-])c1cc([N+](=O)[O-])c(Oc2cc(Cl)ccc2Cl)cc1NC1CCCCCCC1 returned HepG2 viability inactive, DT40 TDP1 CPT 18.4µM, TDP1 cell noCPT inconclusive, TGFb inhibitor inconclusive, HT1080-NT tox inactive and HT1080 IDH1KD tx inactive.
For Cc1cc(OCc2cc(C(=O)N(Cc3nccn3C)C(C)C)no2)cc(C)c1Cl the results were HepG2 viability inactive, DT40 TDP1 CPT 16µM, TDP1 cell noCPT 6.5µM, TGFb inhibitor inconclusive, HT1080-NT tox inconclusive and HT1080 IDH1KD tx inconclusive.
For C=CC[C@H](CC(=O)NCCO)C(=O)NC[C@@H](OC(=O)[C@@H](CC=C)Cc1ccc(F)cc1)c1ccccc1 the results were HepG2 viability inactive, DT40 TDP1 CPT inconclusive, TDP1 cell noCPT inconclusive, TGFb inhibitor inactive, HT1080-NT tox inactive and HT1080 IDH1KD tx inactive.
`Cn1c(Cc2cccs2)nnc1SCC(=O)Nc1ccc(C(N)=O)cc1` gave HepG2 viability inactive, DT40 TDP1 CPT inactive, TDP1 cell noCPT inactive, TGFb inhibitor inactive, HT1080-NT tox inactive and HT1080 IDH1KD tx inactive.
`O=C(Nc1cccs1)Nc1c(F)c(F)cc(F)c1F` gave HepG2 viability inactive, DT40 TDP1 CPT inactive, TDP1 cell noCPT inactive, TGFb inhibitor inactive, HT1080-NT tox inactive and HT1080 IDH1KD tx inactive.
O=C(N/N=C/c1ccccc1)c1ccc2c(c1)OCO2 was read as HepG2 viability inactive, DT40 TDP1 CPT inactive, TDP1 cell noCPT inactive, TGFb inhibitor inactive, HT1080-NT tox inactive and HT1080 IDH1KD tx inactive.

Bioassay records (PubChem)
